PubChem BioAssay (Tox21)
Records with an inconclusive call do not appear. The source made the active and inactive calls. Unless noted, calls follow the shape of the dose curve; as a rule, active = well fitted curve in the direction sought with a large enough effect in the repeat runs; inconclusive = weak or mixed curves; inactive = no such curve, though single readings can be large; an effect the other way counts as inactive or inconclusive.

How the values were obtained:
[1] = target: Estrogen receptor beta (Homo sapiens) (UniProt Q92731); test: qHTS assay to identify small molecule agonists of the estrogen receptor beta (ER-beta) signaling pathway (AID 1259377; active = well fitted activation curve with a large enough effect in the signal ratio in the repeat runs, not every such curve was filed as active; the % refers to the signal ratio; also: potency is read from the fitted curve at half-maximal effect)
Chain of Estrogen receptor beta (Homo sapiens) (Q92731 whole entry, looked up): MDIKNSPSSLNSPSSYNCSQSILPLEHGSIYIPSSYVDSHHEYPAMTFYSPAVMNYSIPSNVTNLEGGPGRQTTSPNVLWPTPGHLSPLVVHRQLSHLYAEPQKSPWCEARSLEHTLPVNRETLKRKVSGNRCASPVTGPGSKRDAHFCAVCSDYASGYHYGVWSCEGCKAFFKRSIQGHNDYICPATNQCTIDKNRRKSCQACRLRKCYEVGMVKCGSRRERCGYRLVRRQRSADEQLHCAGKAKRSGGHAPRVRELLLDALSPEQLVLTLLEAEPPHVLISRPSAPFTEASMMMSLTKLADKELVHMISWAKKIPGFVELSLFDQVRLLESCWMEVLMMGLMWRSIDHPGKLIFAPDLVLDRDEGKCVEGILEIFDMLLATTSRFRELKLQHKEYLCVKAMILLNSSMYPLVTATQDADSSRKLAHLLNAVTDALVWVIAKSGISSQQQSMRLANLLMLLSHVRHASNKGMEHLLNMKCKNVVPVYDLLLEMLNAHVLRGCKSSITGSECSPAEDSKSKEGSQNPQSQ
Procedure, shortened: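 Read-out: beta-lactamase FRET fluorescence. Cell line: ER-beta-UAS-bla HEK293T in 2% charcoal-stripped FBS. Exposure: 16 hr at 37C. Substrate step: 2 h at room temperature.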

[2] = qHTS assay to identify small molecule agonists of the androgen receptor (AR) signaling pathway in the presence of an antagonist - cell viability counter screen (AID 1259379); also: nearly all actives have a fitted effect of over 25% in size; also: potency is read from the fitted curve at half-maximal effect;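 as to activity change, negative = cytotoxicity: MDA-kb2 human breast cancer cells carrying an MMTV luciferase reporter; series mostly up to about 92 µM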
Procedure, shortened: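 Seed MDA-kb2 at 3,000 cells/well; incubate 5 hr, 37C, 0% CO2. Add nilutamide to 3.0uM final, then pin compounds at 15 concentrations. Incubate 16 hr. Add CellTiter-Fluor at 15 hr, read fluorescence after 1 hr.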

[3] = qHTS assay to identify small molecule agonists of the estrogen receptor beta (ER-beta) signaling pathway - cell viability counter screen (AID 1259380); also: nearly all actives have a fitted effect of over 30% in size; also: potency is read from the fitted curve at half-maximal effect
Procedure, shortened: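 CellTiter-Glo read, 30 min RT, same wells as bla assay; cells ER-beta-UAS-bla HEK293T; 16 hr compound, 37C; medium 2% charcoal-stripped FBS.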

[4] = qHTS assay to identify small molecule antagonists of the estrogen receptor beta (ER-beta) signaling pathway - cell viability counter screen (AID 1259382); also: nearly all actives have a fitted effect of over 55% in size; also: potency is read from the fitted curve at half-maximal effect; as to activity change, negative = cytotoxicity: series mostly up to about 92 µM
Procedure, shortened: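 In this multiplexed counter screen, cells were seeded at 2,000 per well in medium with 2% charcoal-stripped FBS and incubated 6 hr before compound and 1nM final E2 were added. Sixteen hours later, ATP-based luminescence reported viability.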

[5] = qHTS assay to identify small molecule agonists of the estrogen receptor alpha (ER-alpha) signaling pathway in the presence of an antagonist - cell viability counter screen (AID 1259386);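 also: cells exposed to compounds for 22 h at 37 °C before the viability read; nearly all actives have a fitted effect of over 30% in size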; also: potency is read from the fitted curve at half-maximal effect; as to activity change, negative = cytotoxicity: series mostly up to about 92 µM
Procedure, shortened: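 Viability counter screen using VM7Luc4E2 (full-length ER-alpha, four ERE-luciferase). The cells were treated with compounds alongside ICI-182,780 10.0nM for 22hr, and live-cell protease fluorescence was quantified with CellTiter-Fluor.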

[6] = qHTS assay to identify small molecule agonists or antagonists of the thyroid stimulating hormone receptor (TSHR) signaling pathway - wild type cell line counter screen (AID 1259384; calls by dose curve; also: potency is read from the fitted curve at half-maximal effect)
Procedure, shortened: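 Wild-type HEK293 cells were plated 18 h at 37 C/5% CO2, pin-dosed with compound plus Ro20-1724 medium, held 30 min at room temperature, then given cAMP-d2 and anti-cAMP-cryptate; fluorescence was read after 1 h. Fifteen concentrations, triplicate.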

[7] = target: Estrogen receptor (Homo sapiens) (UniProt P03372); test: qHTS assay to identify small molecule agonists of the estrogen receptor alpha (ER-alpha) signaling pathway in the presence of an antagonist (AID 1259383; calls by dose curve; also: top concentration of the series differs between compounds; nearly all actives have a fitted effect of over 15% in size)
Chain of Estrogen receptor (Homo sapiens) (P03372 whole entry, looked up): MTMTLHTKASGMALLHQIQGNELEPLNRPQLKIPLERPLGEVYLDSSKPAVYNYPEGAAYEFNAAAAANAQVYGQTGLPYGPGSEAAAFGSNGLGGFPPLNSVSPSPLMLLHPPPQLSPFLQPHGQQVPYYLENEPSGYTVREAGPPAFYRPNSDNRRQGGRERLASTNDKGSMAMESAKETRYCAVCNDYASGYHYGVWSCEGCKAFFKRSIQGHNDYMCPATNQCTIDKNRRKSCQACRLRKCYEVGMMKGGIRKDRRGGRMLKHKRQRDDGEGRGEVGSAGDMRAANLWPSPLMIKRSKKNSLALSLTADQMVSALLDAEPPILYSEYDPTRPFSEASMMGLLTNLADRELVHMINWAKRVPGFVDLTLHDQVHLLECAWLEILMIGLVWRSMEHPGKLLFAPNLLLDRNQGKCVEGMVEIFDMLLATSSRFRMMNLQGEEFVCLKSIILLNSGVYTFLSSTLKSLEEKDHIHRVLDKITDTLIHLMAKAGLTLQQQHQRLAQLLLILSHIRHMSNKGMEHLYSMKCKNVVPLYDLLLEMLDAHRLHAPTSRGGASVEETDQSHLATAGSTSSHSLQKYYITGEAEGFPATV
Procedure, shortened: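 Stably transfected VM7Luc4E2 reporter cells, kept 5 days in charcoal-stripped serum, received ICI-182,780 at 10.0nM final before compound addition. Following 22hr incubation at 37C and 5% CO2, luciferase signal was read by luminescence.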

[8] = target: Thyrotropin receptor (Homo sapiens) (UniProt P16473); test: qHTS assay to identify small molecule antagonists of the thyroid stimulating hormone receptor (TSHR) signaling pathway (AID 1259385; calls by dose curve; also: nearly all actives have a fitted effect of over 20% in size)
Chain of Thyrotropin receptor (Homo sapiens) (P16473 whole entry, looked up): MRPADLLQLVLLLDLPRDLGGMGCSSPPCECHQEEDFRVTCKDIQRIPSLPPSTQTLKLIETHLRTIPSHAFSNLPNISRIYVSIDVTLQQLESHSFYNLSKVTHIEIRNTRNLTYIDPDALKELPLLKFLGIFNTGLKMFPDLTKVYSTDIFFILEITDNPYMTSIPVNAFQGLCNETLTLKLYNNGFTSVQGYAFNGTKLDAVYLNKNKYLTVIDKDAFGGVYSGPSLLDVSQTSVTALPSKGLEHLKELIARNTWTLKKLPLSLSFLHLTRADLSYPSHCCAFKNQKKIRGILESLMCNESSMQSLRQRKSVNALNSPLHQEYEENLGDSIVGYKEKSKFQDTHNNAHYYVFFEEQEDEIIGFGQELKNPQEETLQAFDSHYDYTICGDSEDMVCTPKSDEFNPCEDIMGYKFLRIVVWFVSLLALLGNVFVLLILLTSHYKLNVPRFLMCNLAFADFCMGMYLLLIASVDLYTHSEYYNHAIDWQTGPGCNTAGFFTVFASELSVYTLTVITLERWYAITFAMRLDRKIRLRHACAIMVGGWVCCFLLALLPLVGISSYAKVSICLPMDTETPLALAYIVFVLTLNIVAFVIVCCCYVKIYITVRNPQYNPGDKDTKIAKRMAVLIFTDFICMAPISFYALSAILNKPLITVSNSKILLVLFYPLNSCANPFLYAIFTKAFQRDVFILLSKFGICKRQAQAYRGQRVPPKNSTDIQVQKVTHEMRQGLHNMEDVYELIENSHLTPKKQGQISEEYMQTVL
Procedure, shortened: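 TSHR-HEK293 cells were plated and held 18 h at 37C/5% CO2, then given compound plus Ro20-1724 and stimulated with TSH at 1.5 ng/mL final. After 30 min at room temperature, cAMP was detected with cAMP-d2/anti-cAMP-cryptate (1 h) by fluorescence.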

[9] = target: Estrogen receptor beta (Homo sapiens) (UniProt Q92731); test: qHTS assay to identify small molecule antagonists of the estrogen receptor beta (ER-beta) signaling pathway (AID 1259378; active = well fitted inhibition curve with a large enough effect in the signal ratio in the repeat runs, not every such curve was filed as active; the % refers to the signal ratio; also: potency is read from the fitted curve at half-maximal effect)
Procedure, shortened: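 ER-beta-UAS-bla HEK293T (GripTite) cells in 2% charcoal-stripped FBS medium were preincubated 6 hr at 37C, dosed with compound, then stimulated with 1 nM E2 (final) for 16 hr; beta-lactamase reporter read by B/G FRET fluorescence after 2 hr substrate loading.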

[10] = target: Androgen receptor (Homo sapiens) (UniProt P10275); test: qHTS assay to identify small molecule agonists of the androgen receptor (AR) signaling pathway in the presence of an antagonist (AID 1259381; calls by dose curve; also: nearly all actives have a fitted effect of over 15% in size)
Chain of Androgen receptor (Homo sapiens) (P10275 whole entry, looked up): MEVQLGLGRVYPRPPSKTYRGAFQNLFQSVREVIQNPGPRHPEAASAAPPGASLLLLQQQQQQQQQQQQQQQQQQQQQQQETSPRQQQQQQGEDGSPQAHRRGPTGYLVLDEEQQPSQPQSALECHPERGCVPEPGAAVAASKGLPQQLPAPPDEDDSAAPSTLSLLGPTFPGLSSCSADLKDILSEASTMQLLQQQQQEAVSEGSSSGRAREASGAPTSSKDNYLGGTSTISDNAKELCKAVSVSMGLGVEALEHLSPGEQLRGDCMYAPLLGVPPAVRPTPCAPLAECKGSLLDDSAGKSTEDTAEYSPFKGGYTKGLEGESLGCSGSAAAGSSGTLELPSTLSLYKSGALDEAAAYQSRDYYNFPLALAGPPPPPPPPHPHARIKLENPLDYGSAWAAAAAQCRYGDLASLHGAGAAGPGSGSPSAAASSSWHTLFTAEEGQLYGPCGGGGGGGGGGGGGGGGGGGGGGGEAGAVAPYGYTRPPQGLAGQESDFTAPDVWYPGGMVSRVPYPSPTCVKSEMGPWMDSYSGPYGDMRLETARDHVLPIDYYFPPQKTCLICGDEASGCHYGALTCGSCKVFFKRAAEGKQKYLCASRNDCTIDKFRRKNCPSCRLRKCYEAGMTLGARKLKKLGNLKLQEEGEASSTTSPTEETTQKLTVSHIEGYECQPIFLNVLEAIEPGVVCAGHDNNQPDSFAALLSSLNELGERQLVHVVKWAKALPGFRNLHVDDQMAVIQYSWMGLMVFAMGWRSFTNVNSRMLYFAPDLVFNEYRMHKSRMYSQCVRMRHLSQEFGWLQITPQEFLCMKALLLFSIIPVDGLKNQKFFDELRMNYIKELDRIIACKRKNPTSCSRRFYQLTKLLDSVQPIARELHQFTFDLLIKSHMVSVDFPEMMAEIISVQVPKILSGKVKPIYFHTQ
Procedure, shortened: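 Test compounds at 15 concentrations were incubated for 16hr with MDA-kb2 reporter cells in presence of 3.0uM nilutamide (final). Signal: ONE-Glo luciferase luminescence.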
% is scaled to controls: 0 for no effect and ±100 for the full control effect.

CC(C)OC(=O)C(C)N(C(=O)c1ccccc1)c1ccc(F)c(Cl)c1 (centres undefined)
inactive: Potency [1] | Potency [2] | Potency [3] | Potency [4] | Potency [5]

C#C[C@]1(O)CC[C@H]2[C@@H]3CCc4cc(OC5CCCC5)ccc4[C@H]3CC[C@@]21C
active: Potency [1] 6.68 µM | Potency [3] 29.8 µM
inactive: Potency [2] | Potency [6] | Potency [5]

OCCN1CCN(CCCN2c3ccccc3C=Cc3ccccc32)CC1
active: Potency [3] 5.31 µM
inactive: Potency [1] | Potency [2] | Potency [7] | Potency [6] | Potency [8]

CC(=O)c1ccc2c(c1)N(CCCN1CCC(CCO)CC1)c1ccccc1S2
active: Potency [9] 15 µM | Potency [3] 26.6 µM
inactive: Potency [1] | Potency [7]

CC(=O)NO
inactive: Potency [1] | Potency [2] | Potency [3] | Potency [4] | Potency [6] | Potency [8] | Potency [5]

CCCCCCCCCCO[C@@H]1O[C@H](CO)[C@@H](O)[C@H](O)[C@H]1O
inactive: Potency [1] | Potency [2] | Potency [3] | Potency [4] | Potency [7] | Potency [6] | Potency [8] | Potency [5]

C=C(C)C(=O)OCCOCC
inactive: Potency [1] | Potency [2] | Potency [4] | Potency [7] | Potency [6] | Potency [8]

CCCCCCCCCCCC(=O)OC[C@@H](O)[C@H]1OC[C@H](OCCO)[C@H]1OCCO
inactive: Potency [1] | Potency [2] | Potency [3] | Potency [4] | Potency [7] | Potency [6] | Potency [5]

CCCCCCCCCCCCN1CCCCCC1=O
inactive: Potency [1] | Potency [2] | Potency [4] | Potency [6] | Potency [5]
active: Potency [3] 30.6 µM

c1ccc(-c2ccccn2)nc1
inactive: Potency [1] | Potency [2] | Potency [3] | Potency [10] | Potency [4] | Potency [7] | Potency [6] | Potency [5]

CCN(CC)c1ccc2c(-c3ccccc3C(=O)O)c3ccc(=[N+](CC)CC)cc-3oc2c1
inactive: Potency [1] | Potency [7]
active: Potency [2] 9.69 µM | Potency [3] 8.63 µM | Potency [5] 6.11 µM

CCCCCCCCCCCCCCOS(=O)(=O)O
active: Potency [3] 30.6 µM | Potency [4] 61.1 µM
inactive: Potency [1] | Potency [2] | Potency [7] | Potency [6] | Potency [5]

C/C=C/C(=O)CC
inactive: activation [1] -1.08% [at 19 µM] | activity change, negative = cytotoxicity [2] 0.797% [at 19 µM] | activity change, negative = cytotoxicity [3] 5.9% [at 19 µM] | activity change, negative = cytotoxicity [4] 2.99% [at 19 µM] | Potency [7] | cAMP activity change [6] -0.0314% [at 18.9 µM, hits give high values] | activity change, negative = inhibition [8] 0.568% [at 19 µM] | activity change, negative = cytotoxicity [5] 2.64% [at 19 µM]

CC(C)=CCC/C(C)=C/CC/C(C)=C/CO
inactive: Potency [1] | Potency [2] | Potency [4] | Potency [6] | Potency [5]

Cc1oc(-c2ccccc2)nc1CCOc1cccc2c1ccn2CCC(=O)O
active: Potency [9] 30.6 µM | Potency [3] 10.9 µM | Potency [5] 19.3 µM
inactive: Potency [1] | Potency [4] | Potency [7] | Potency [6]

COc1cc2nc(N3CCN(C(=O)C4COc5ccccc5O4)CC3)nc(N)c2cc1OC (centres undefined)
inactive: Potency [1] | Potency [2] | Potency [3] | Potency [4] | Potency [6] | Potency [5]

c1ccc(C(O[C@H]2CCCN(CCc3ccc4c(c3)OCO4)C2)c2ccccc2)cc1
inactive: Potency [1] | Potency [2] | Potency [4] | Potency [7] | Potency [6] | Potency [8] | Potency [5]

Cn1c(=O)cc(Oc2ccc(F)cc2F)c2cnc(NCC(C)(C)O)nc21
inactive: Potency [1] | Potency [2] | Potency [3] | Potency [4] | Potency [7]

O=C(Nc1ccccc1)c1ccccc1O
active: Potency [2] 61.1 µM
inactive: Potency [1] | Potency [10] | Potency [4]

OC(CN1CCC(Cc2ccc(F)cc2)CC1)c1ccc(Cl)cc1 (centres undefined)
inactive: Potency [1] | Potency [9] | Potency [3] | Potency [10] | Potency [4] | Potency [5]

CCCCc1nc2cccnc2n1Cc1ccc(-c2ccccc2-c2nnn[nH]2)cc1
inactive: Potency [1] | Potency [2] | Potency [7] | Potency [6] | Potency [8]

Cc1ccc(C(=O)Oc2ccc(C(O)CNC(C)(C)C)cc2OC(=O)c2ccc(C)cc2)cc1 (centres undefined)
active: Potency [3] 26.6 µM | Potency [6] 0.0362 µM
inactive: Potency [1] | Potency [7] | Potency [5]

C[C@H](CCC(=O)O)[C@H]1CC[C@H]2[C@@H]3CC[C@@H]4C[C@H](O)CC[C@]4(C)[C@H]3C[C@H](O)[C@]12C
inactive: Potency [1] | Potency [7] | Potency [6] | Potency [5]
active: Potency [3] 48.7 µM

Cc1cccc(Nc2ccccc2)c1
inactive: Potency [2] | Potency [3] | Potency [10] | Potency [4] | Potency [6] | Potency [8] | Potency [5]
